The values below come from PubChem BioAssay (NCI).

This is part of a sample that, as a whole, favours compounds with a hit. Of some 83,000 tested, about 20% had one in any assay.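 96-well plates, one dose, 48 hours. Percent growth reported; active if below 10.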 A number with no mark means an inactive call. The source made the active and inactive calls.

The test system of the experiment is MDA-MB-468 breast. The experiment can be described thus: NCI-60 one-dose screen, 48 h (100 = growth as untreated, 0 = no growth, -100 = all killed). Conditions: 10 µM unless noted.
Turning to `COc1ccc(-c2nc(SCC(=O)Nc3ccc(C(C)=O)cc3)[nH]c(=O)c2C#N)cc1`, the growth was 105%.

As to `Clc1ccc(N/N=C(\c2ccccc2)c2ccccn2)nc1`, the growth is -24.9% (active).

Consider `C#CCOc1ccc(C(Nc2cc(Cl)ccc2Cl)c2nnnn2C2CCCCC2)cc1` (stereo not given), for which the growth was 88.5%.

Take `O=c1ccc(-c2nc(N3CCOCC3)c3ccccc3n2)c[nH]1`: the growth is 95.8%.

On to `CCCCCCCCCCCCCC1=NCC[N+]1(CCO)Cc1ccccc1` (stereo not given), for which the growth is -81.2% (active).

Turning to `C=CCCC1(C)NC(=O)NC1=O` (stereo not given), the growth was 99.3%.

For the molecule `CN(C)c1ccc(Nc2c3ccccc3nc3ccccc23)cc1`, the growth was -27.5% (active).

With `COc1ccc(NC(=O)COc2ccccc2)c(C(N)=O)c1`, the growth is 16.6%.

Regarding `C[C@]12CC[C@@H]3c4ccc(OS(=O)(=O)O)cc4CC[C@H]3[C@@H]1CC[C@@H]2NS(=O)(=O)c1ccc(-c2ccccc2)cc1`, the growth is 76.8%.

For `CCC(=O)c1c(C)[nH]c(C)c1C`, the growth is 54.4%.

On to `O=C(NC1=CC(=O)c2ccccc2C1=O)c1ccccc1`, for which the growth was -91% (active).

Regarding `CCc1nc2cc(/C=C/C(=O)NO)ccc2c(=O)n1CCc1ccc(OC)cc1`, the growth was 14.1%.

For `COc1ccc(/C=N\Nc2ccc([N+](=O)[O-])cn2)cc1OC`, the growth was 79.1%.

As for `CNC(=O)c1c(NC(=O)c2ccc(F)cc2F)sc2c1CCC(=O)C2`, the growth was -15.5% (active).

`Nc1nc(SCC2(CCl)COC2)c2[nH]cnc2n1`: the growth is 108%.

For the molecule `O=C1CC(SC(=S)C2CCCC2=O)C(=O)N1` (stereo not given), the growth is 106%.

Take `O=C(Oc1c(Cl)c(Cl)c(Cl)c(Cl)c1Cl)C1CCCN1C(=O)OCc1ccccc1` (stereo not given): the growth is 11.9%.

Turning to `Cc1nn(-c2ccccc2)c2ncnc(N/N=C/c3ccccc3O)c12`, the growth is -31.7% (active).

In the case of `O=C(CC(O)c1ccncc1)c1ccccc1` (stereo not given), the growth is -50.3% (active).

As for `C=CCn1c(SCC(=O)Nc2ccc(C(=O)/C=C/c3cc(OC)c(OC)c(OC)c3)cc2)nnc1-c1cc(-c2ccc(S(N)(=O)=O)cc2)nc2ccccc12`, the growth was 89.3%.

Consider `CCn1ccnc1C(=O)/C=C/c1ccc(CC(=O)Nc2ccc(F)cc2)cc1`, for which the growth was -13.8% (active).

As for `Brc1ccccc1/C=N/Nc1nc(N/N=C/c2ccccc2Br)nc(N2CCOCC2)n1`, the growth was 90.3%.

Regarding `CCCCCCCCCCCCCCC(C(=O)OCC)C(=O)OCC`, the growth was 95.9%.

As to `Cn1c(=O)c2[nH]c(C(O)c3ccc(Cl)cc3)nc2n(C)c1=O` (stereo not given), the growth is 96.7%.

Take `COc1ccc(S(=O)(=O)N(Cc2ccc3c(n2)C=CC(C)(C)O3)C2CCC2)cc1OC`: the growth was -8.27% (active).

For the molecule `CCCCOc1nc2ccc(C)cc2cc1/C=C/C(=O)/C=C(O)/C=C/c1cc2cc(C)ccc2nc1OCCCC`, the growth is 104%.

As to `COc1cccc(Nc2nc(SC)nc(-c3cccc([N+](=O)[O-])c3)c2C#N)c1`, the growth was 81.2%.

Consider `COc1cc(-c2nn(-c3cccc(NC(=O)NCCNC(=O)c4cccc(C(F)(F)F)c4)c3)cc2-c2ccncc2)ccc1Cl`, for which the growth was 7.11% (active).

Regarding `COc1ccc(/C(=N/O)c2cc(F)c(F)c(OC)c2F)cc1O`, the growth is 18.4%.

On to `O=c1[nH]c(-c2ccccc2)nc(CN2CCCCC2)c1O`, for which the growth was 111%.
